Consider nine compounds from PubChem BioAssay (NCI).

Among the test systems are NCI-H23 lung; NCI-H226 lung; NCI-H322M lung; HOP-62 NSCLC; NCI-H460 lung; HOP-92 NSCLC; NCI-H522 lung; A549/ATCC NSCLC; 786-0 renal; COLO 205 colon; DU-145 prostate; MALME-3M melanoma; MDA-MB-231 breast; RXF 393 renal; SF-268 CNS; SF-295 CNS; SF-539 CNS; UACC-257 melanoma; M14 melanoma; K-562 leukemia.
Holding throughout (assay): NCI-60 one-dose screen, 48 h (100 = growth as untreated, 0 = no growth, -100 = all killed)
Common to all, as to conditions: 10 µM

Each structure is given as a SMILES string. The panel holds about 83,000 compounds, 20% with a hit somewhere; the sample as a whole holds those more often.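 Assay: single dose, 48 h. Readout: percent growth (0 = no net growth; negative = cell death). Active: <10.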 A number with no mark means an inactive call. Active and inactive are the calls of the source.

As for `Cc1ccc(C(=O)NCCCNc2nc(Nc3ccc(N4CCN(C)CC4)cc3)nc3ccsc23)cc1`, the growth was 53.4% in the experiment with NCI-H23 lung; 68.7% with NCI-H226 lung; 64.3% in the experiment with NCI-H322M lung; 73.7% in the experiment with HOP-62 NSCLC; 49.2% in the experiment with NCI-H460 lung; 27.1% with HOP-92 NSCLC. Also, the growth with NCI-H522 lung is 73.2%; in the experiment with A549/ATCC NSCLC, 54.5%; in the experiment with 786-0 renal it was -11.6% (active); in the experiment with COLO 205 colon it was 32.7%; in the experiment on DU-145 prostate, 58.7%; in the experiment with MALME-3M melanoma, -94.8% (active). The growth is 44.4% in the experiment on MDA-MB-231 breast; -53.1% (active) with RXF 393 renal; 60.4% in the experiment on SF-268 CNS; 44.8% in the experiment with SF-295 CNS; -89.9% (active) with SF-539 CNS; -17.7% (active) with UACC-257 melanoma. For the same compound, in the experiment with M14 melanoma, the growth was -7.88% (active).
With `CC(=C(c1ccc(OCCCN(C)C)cc1)c1ccc(OCCCN(C)C)cc1)c1ccccc1`, the growth in the experiment on NCI-H23 lung is -97.9% (active); with NCI-H226 lung it was -81.5% (active); in the experiment on NCI-H322M lung, -100% (active); in the experiment on HOP-62 NSCLC, -90.5% (active); in the experiment with NCI-H460 lung, 3.15% (active); in the experiment with HOP-92 NSCLC, -76.4% (active). For the same compound, the growth with NCI-H522 lung is -84.6% (active); in the experiment on A549/ATCC NSCLC it was -73.1% (active); with 786-0 renal, -44% (active); with COLO 205 colon, -85.9% (active); with DU-145 prostate it was -100% (active); in the experiment on MALME-3M melanoma it was -98.6% (active). Besides, the growth was -99.6% (active) with MDA-MB-231 breast; -96.7% (active) in the experiment with RXF 393 renal; -80.4% (active) in the experiment on SF-268 CNS; -92.8% (active) in the experiment with SF-295 CNS; -100% (active) in the experiment on SF-539 CNS; -88% (active) in the experiment with UACC-257 melanoma. The growth in the experiment with M14 melanoma is -56.9% (active).
Turning to `NS(=O)(=O)c1ccc(NC(=O)CSc2ccc(-c3ccc(Cl)cc3)nn2)c(Br)c1`, the growth was 61.1% in the experiment with NCI-H23 lung; -5.33% (active) in the experiment with NCI-H226 lung; 48.5% with NCI-H322M lung; 2.17% (active) with HOP-62 NSCLC; 23% in the experiment on NCI-H460 lung; -14.4% (active) with HOP-92 NSCLC. Moreover, the growth in the experiment with NCI-H522 lung was 63.6%; with A549/ATCC NSCLC it was 28.5%; in the experiment with 786-0 renal, 19.1%; in the experiment with DU-145 prostate, 32.5%; in the experiment with K-562 leukemia, 74.6%; in the experiment on MALME-3M melanoma, 29.2%. In addition, the growth in the experiment with MDA-MB-231 breast is 8.72% (active); in the experiment with SF-268 CNS, 27.9%; in the experiment on SF-295 CNS, 3.43% (active); in the experiment with SF-539 CNS, 28.4%; with UACC-257 melanoma, 75.5%; in the experiment on M14 melanoma it was 85.1%.
On to `CCCCCc1ccc(S(=O)(=O)Nc2cc(-c3csc(N(C)C(C)=O)n3)ccc2N2CCN(C)CC2)cc1`, for which the growth with NCI-H23 lung is 44.3%; in the experiment on NCI-H226 lung, 37.4%; with NCI-H322M lung, 63.6%; in the experiment with HOP-62 NSCLC it was 54.2%; in the experiment with NCI-H460 lung, 23.6%; in the experiment on HOP-92 NSCLC it was -12.9% (active). The growth in the experiment with NCI-H522 lung was 32.8%; with A549/ATCC NSCLC it was 57.7%; in the experiment on 786-0 renal it was 8.85% (active); with COLO 205 colon, -65.6% (active); in the experiment with DU-145 prostate, 70.5%; with MALME-3M melanoma, -57.1% (active). Further, the growth is -2.21% (active) in the experiment with MDA-MB-231 breast; -73.8% (active) in the experiment with RXF 393 renal; 73.2% in the experiment with SF-268 CNS; -10.1% (active) in the experiment on SF-295 CNS; -58.7% (active) with SF-539 CNS; -21.8% (active) in the experiment on UACC-257 melanoma. Also, in the experiment with M14 melanoma, the growth is 28.3%.
With `COc1ccc2[nH]c(O)c(N=NC(=O)c3cc(-c4ccc(C)cc4)nc4ccccc34)c2c1`, the growth in the experiment with NCI-H23 lung was 86%; in the experiment on NCI-H226 lung it was 90.6%; with NCI-H322M lung it was 102%; with HOP-62 NSCLC, 102%; in the experiment on NCI-H460 lung it was 95.8%; in the experiment on HOP-92 NSCLC, 97.8%. Further, the growth with NCI-H522 lung was 99.5%; in the experiment on A549/ATCC NSCLC it was 87.2%; with 786-0 renal it was 97.2%; in the experiment with COLO 205 colon, 112%; with DU-145 prostate, 90.8%; in the experiment with MALME-3M melanoma, 103%. The growth was 98.3% with MDA-MB-231 breast; 92.4% in the experiment with RXF 393 renal; 80.2% in the experiment on SF-268 CNS; 108% with SF-295 CNS; 92.3% with SF-539 CNS; 91.2% in the experiment on UACC-257 melanoma. For the same compound, the growth in the experiment with M14 melanoma was 99.1%.
For `COc1cc2c3c(n(CCCNCCO)c(=O)c2cc1OC)-c1nc2c(cc1C3=O)OCO2`, the growth with NCI-H23 lung is -45% (active); in the experiment with NCI-H226 lung, -88.5% (active); in the experiment with NCI-H322M lung it was 16.8%; with HOP-62 NSCLC it was 0.0851% (active); with NCI-H460 lung, -43.9% (active); in the experiment with HOP-92 NSCLC it was 7.23% (active). In addition, the growth with NCI-H522 lung was 2.99% (active); with A549/ATCC NSCLC it was 35.6%; in the experiment with 786-0 renal, -25.9% (active); in the experiment with DU-145 prostate it was 6.05% (active); in the experiment on K-562 leukemia, 10.7%; with MALME-3M melanoma it was 46.7%. For the same compound, the growth is 1.28% (active) in the experiment on MDA-MB-231 breast; 19.1% with SF-268 CNS; -8.95% (active) in the experiment on SF-295 CNS; -57.1% (active) in the experiment on SF-539 CNS; 80.2% in the experiment on UACC-257 melanoma; 23.7% in the experiment with M14 melanoma.
As to `CC1=C2C(=C[C@@](C)(CO)[C@@H]2O)/C(=N\N)[C@](C)(O)C12CC2`, the growth in the experiment with NCI-H23 lung is -77.8% (active); in the experiment with NCI-H226 lung it was -41.2% (active); in the experiment with NCI-H322M lung it was -11.9% (active); in the experiment with HOP-62 NSCLC, -27% (active); with NCI-H460 lung, -6.47% (active); with HOP-92 NSCLC, -22.6% (active). For the same compound, the growth was -62.4% (active) in the experiment with NCI-H522 lung; 5.73% (active) with A549/ATCC NSCLC; 6.59% (active) with 786-0 renal; 1.63% (active) with DU-145 prostate; 19.3% with K-562 leukemia; -76.2% (active) in the experiment on MALME-3M melanoma. In addition, the growth in the experiment with MDA-MB-231 breast is -21% (active); with RXF 393 renal, -90.5% (active); in the experiment on SF-268 CNS, -3.67% (active); with SF-295 CNS it was -14.8% (active); with SF-539 CNS it was -75.8% (active); with UACC-257 melanoma, -49.4% (active). Besides, the growth in the experiment on M14 melanoma is 5.88% (active).
As for `N#C/C(=C\c1ccc(N(c2ccccc2)c2ccccc2)cc1)C(N)=O`, the growth is 55.9% in the experiment with NCI-H23 lung; -82.6% (active) with NCI-H226 lung; 92.9% with NCI-H322M lung; 48.9% in the experiment on HOP-62 NSCLC; 5.51% (active) with NCI-H460 lung; 75.5% in the experiment with HOP-92 NSCLC. Further, the growth with NCI-H522 lung is 74.5%; with A549/ATCC NSCLC, 36.3%; in the experiment on 786-0 renal it was 53.9%; with DU-145 prostate it was 84.8%; in the experiment on K-562 leukemia it was 35.4%; with MALME-3M melanoma, 110%. The growth in the experiment with MDA-MB-231 breast was 89.3%; with SF-268 CNS, 102%; with SF-295 CNS it was 23.5%; with SF-539 CNS, 97%; with UACC-257 melanoma, -55.9% (active); with M14 melanoma, 90.7%.
As to `Cc1ccc(NC(=O)c2ccc(-n3c(=O)[nH]c4ccccc4c3=O)cc2)cc1`, the growth in the experiment on NCI-H23 lung was 88.2%; in the experiment with NCI-H226 lung it was 61%; in the experiment with NCI-H322M lung it was 99.9%; with HOP-62 NSCLC it was 82%; in the experiment with NCI-H460 lung it was 86.3%; with HOP-92 NSCLC, 36.5%. For the same compound, the growth is 13.8% in the experiment on NCI-H522 lung; 113% in the experiment with A549/ATCC NSCLC; 36.7% in the experiment with 786-0 renal; 109% with COLO 205 colon; 102% in the experiment with DU-145 prostate; 84.8% in the experiment with MALME-3M melanoma. The growth in the experiment with MDA-MB-231 breast was 64.6%; with RXF 393 renal, 54.3%; with SF-268 CNS it was 84.4%; in the experiment with SF-295 CNS it was 91.9%; in the experiment with SF-539 CNS, 38%; with UACC-257 melanoma, 122%. Moreover, the growth in the experiment with M14 melanoma was 101%.
